Source: PubChem BioAssay (National Center for Advancing Translational Sciences (NCATS))
FMDV inh = High Throughput Screening for Foot and Mouth Disease Virus Antivirals; FMDV antiviral cell-based qHTS; Potency, µM (highest dose often 57.9 µM), hits mostly inhibitors; actives 1.2% (n = 410,000); calls by dose curve; tested in HEK293T cells; also: read-out not given here; nearly all actives have a fitted effect of over 45% in size
HCMV inh = qHTS Assay for inhibitors of the human cytomegalovirus (HCMV); HFF cells, HCMV-luciferase reporter, 72 h; stronger effect = lower value; activity change, negative = inhibition, % at 57.5 µM; actives 4.5% (n = 410,000); in the data active = activity change below about -60%; inconclusive = no clear call, values can overlap the other calls; inactive = above about -39%
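Human foreskin fibroblasts infected with luciferase-reporter HCMV at MOI 1 PFU/cell, compounds at two doses. Luciferase measured 72 h post infection; normalized to buffer-only basal and Salinomycin (10uM) controls.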
SARS PLP yeast = qHTS of Yeast-based Assay for SARS-CoV PLP; S. cerevisiae expressing SARS-CoV PLpro, growth rescue; Potency, µM (highest dose often 32.9 µM), actives largely listed as activators; actives 0.19% (n = 330,000); calls by dose curve; also: nearly all actives have a fitted effect of over 55% in size
Marburg entry inh = qHTS for inhibitors of binding or entry into cells for Marburg Virus; Marburg virus pseudotyped entry inhibition, cell reporter; Potency, µM (doses to about 37.8 µM), usual class: inhibitors; actives 1.8% (n = 300,000); AID 540276, 2011; calls by dose curve; tested in HEK293 cells
HCV inh = qHTS Assay for Inhibitors of Hepatitis C Virus (HCV) | Huh7.5.1 HCVcc-Cre infection, luciferase reporter, 44 h | Potency, µM (top dose mostly 41.8 µM), hits mostly inhibitors | actives 3.4% (n = 340,000) | AID 651820, 2012; active = well fitted inhibition curve with a large enough effect; inconclusive = small, poorly fitted or top-dose-only effect, or another doubt; inactive = no such curve, though single readings can be large or run the other way
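Compounds are dispensed onto cells plated 4 h earlier at 1,000 per well, with HCVcc-Cre virus (about 0.5 moi) added next. Following 44 h of culture, luminescent signal is measured for 15 sec after 15 min with substrate at room temperature.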
LASV entry inh = qHTS for Inhibitors of binding or entry into cells for Lassa Virus; actives 1.2% (n = 300,000); Lassa virus pseudotype entry inhibition, cell reporter; Potency, µM (series often up to 37.9 µM), most hits filed as inhibitors; AID 540256, 2011; calls by dose curve; tested in HEK293 cells; also: nearly all actives have a fitted effect of over 50% in size
A number is an active result; - = inactive; ? = inconclusive; . = no result given; + = active, no number. Rows were chosen to be rich in hits. Some 8% of all compounds tested hit in one or more screens of this group.

SMILES	FMDV inh	HCMV inh	SARS PLP yeast	Marburg entry inh	HCV inh	LASV entry inh
O=C(c1ccc2c(=O)n(-c3ccccc3)c(=S)[nH]c2c1)N1CCN(c2ccccc2)CC1	?	-	-	.	11µM	.
COc1ccc(-c2noc(CSc3nnc(CCc4ccccc4)n3-c3ccccc3)n2)cc1OC	.	-	-	-	11µM	4.1µM
Cc1ccc(CNC(=O)N2CCC(CN3CCC(C)CC3)CC2)cc1	-	-	.	.	.	-
COc1ccc2c(Sc3ccccc3)c(C(=O)NCCN(C)C)[nH]c2c1	-	-	.	-	.	-
COc1cccc(N2CCN(CC(=O)Nc3nnc(-c4ccccc4)s3)CC2)c1	15.8µM	-	-	?	6.31µM	0.794µM
Cc1cccc(C(=O)N2CCC(=O)N([C@H](COCc3cccc(Cl)c3)Cc3ccccc3)CC2)c1	-	-	.	.	.	.
CN(C)c1ccc(/C=N/n2ncc3ccccc32)cc1	.	.	-	10.3µM	?	13µM
O=C(NCCOc1ccc(Cl)cc1)c1cccc(S(=O)(=O)N2CCCC2)c1	?	-68	-	.	16µM	.
COc1cc2c(cc1OC)C1CCC3=C([C@H](C)OC3=O)N1CC2 (stereo partly specified)	-	.	.	.	.	.
CCOC(=O)C1=CCN(S(=O)(=O)c2ccccc2C)C1c1ccc(Cl)c(Cl)c1 (stereo unspecified)	-	-75.6	.	.	.	.
CC1CN(Cc2csc(-c3ccc(Cl)cc3)n2)CC(C)O1 (stereo unspecified)	-	?	-	?	11µM	-
COc1ccc(OC)c(CCNC(=O)c2nc(-c3ccc(Cl)cc3)n3c2CCCCC3)c1	?	-	.	.	.	-
O=C(NC(=O)N1CCCc2ccccc21)c1ccccc1	-	-	-	-	-	-
C/C(=N\NC(=O)CCc1ccccc1)C1C(=O)c2ccccc2C1=O	-	-87.2	-	?	-	?
Cc1cccc(NC(=O)c2cc(-c3cc(C)cc(C)c3O)n[nH]2)c1	-	?	-	.	11µM	.
NC(=O)C1CCN(C(=O)COc2ccc(Nc3ccccc3)cc2)CC1	-	-	-	.	-	.
CCOc1ccc(CCN2C(=S)N([C@@H](CC(C)C)CN3CCCC3CN3C(=S)NC[C@@H]3Cc3ccc(O)cc3)C[C@@H]2Cc2ccccc2)cc1 (stereo partly specified)	-	-	.	.	10µM	.
O=C(N/N=C/c1ccc(OC(=O)c2ccccc2)cc1)c1ccc(CN2CCOCC2)cc1	?	-	-	?	-	-
Cc1ccc(C(=O)Nc2cccc(S(=O)(=O)N3CCCCC3)c2)cc1S(=O)(=O)N1CCOCC1	?	-	.	.	8.9µM	.
COc1ccc(OC)c(CCNC(=O)c2cccc(NC(=O)C3=C(C)OCCS3)c2)c1	-	-	-	.	11µM	.
ClCc1csc(-c2ccc(Cl)cc2)n1	-	-	-	-	-	-
CCOC(=O)c1cc(-c2ccccc2)n(-c2cccc(C(=O)Nc3ccc(OC)cc3)c2)c1C	-	+	.	.	.	-
CCOc1ccc(CCNC(=O)c2cc3sc(Cl)cc3n2C)cc1OCC	-	-	-	?	7.08µM	-
CC(C)(C)C1=CC(=O)C(=O)C(C(C)(C)C)=C1	28.2µM	.	-	-	?	?
CCc1cc2c(nc1CC)CCN(CCC(C)=NOC[C@@H](C)[C@H](OCc1ccccc1)C(C)C)C2	.	.	.	-	.	.
SMILES	FMDV inh	HCMV inh	SARS PLP yeast	Marburg entry inh	HCV inh	LASV entry inh
Cc1ccc(CNc2oc(-c3ccc(COc4ccc(Cl)cc4)o3)nc2C#N)cc1	?	-	.	-	.	-
CCN(CC)S(=O)(=O)c1cccc(-c2nnc(SCCCC(=O)c3ccccc3)o2)c1	?	-	-	?	16µM	?
COc1cccc(CCNc2ncnc3sc(C(=O)N4CCOCC4)c(C)c23)c1	-	.	.	.	.	.
O=C(CCNS(=O)(=O)c1ccc2c(c1)CCN2C(=O)C1CC1)N1CCN(c2cccc(C(F)(F)F)c2)CC1	?	-60	.	.	.	-
O=C(c1cccc(F)c1)N1CCN(c2cc(N3CCCCC3)c(F)cc2[N+](=O)[O-])CC1	-	-74	-	?	-	-
CC(Sc1nnc(-c2ccco2)o1)C(=O)NCCC1=CCCCC1 (stereo unspecified)	-	-	-	-	-	?
Cc1nn(Cc2ccccc2)c(C)c1C(=O)NC1CCCc2ccccc21 (stereo unspecified)	-	-	-	-	-	-
Fc1ccc(/C=N/Nc2cc(N3CCOCC3)ncn2)cc1	-	-	-	?	-	?
CCN(CC)S(=O)(=O)c1cccc(-c2nnc(-c3ccc(C)cc3)o2)c1	-	-	-	-	?	-
O=C(c1cc(COc2cccc3cccnc23)on1)N1CCC[C@H]1CO	-	-	.	.	.	.
COC(=O)[C@@H]1CCCN1C(=O)c1cnn(-c2ncc3c(n2)-c2ccccc2CCC3)c1C1CC1	-	.	.	.	.	.
CN1C(=O)c2ccccc2Sc2ccc(NC(=O)NCc3cccc(Cl)c3)cc21	?	-	.	?	.	-
CCCCCCc1cc2cc(C(=O)Nc3ccc(OC)cc3)c(=O)oc2cc1O	?	-61.1	-	?	?	-
Cc1ccccc1CN1CCN(CC(=O)NCCCN2CCN(c3ccc(F)cc3)CC2)C1=O	-	-	-	?	10µM	-
CCn1c(SCC(=O)NC2CCCC2)nnc1C(C)NC(=O)c1ccccc1F (stereo unspecified)	-	-	-	-	-	-
COc1ccc(C(C)(O)c2nc(-c3cccc(O)c3)cs2)cc1 (stereo unspecified)	-	-	.	.	.	.
COc1ccc(CNC(=O)Nc2ccc3c(c2)N(C)C(=O)c2ccccc2S3)cc1	-	-	.	-	.	-
CC(=O)c1cccc(Nc2nc(-c3sc(C)nc3C)cs2)c1	?	-	-	?	8.91µM	?
CN(CC(=O)Nc1ccc(Cl)c(C(F)(F)F)c1)C(=O)Cc1n[nH]c(=O)c2ccccc12	?	-73.5	-	-	?	?
Cc1cccc(NC(=O)[C@H](C)NC(=O)[C@@H]2Cc3ccccc3CN2C(=O)OC(C)(C)C)c1	-	-	-	.	-	.
CCCNC(=O)c1ccc(COc2ccc(CCC)cc2OC)o1	?	-62	-	-	?	6.3µM
Cc1cccc(C(CC(=O)O)n2cccc2)c1 (stereo unspecified)	-	-	-	-	-	-
COc1ccc2c(C)nc(Nc3nc(C)c(C)c(=O)[nH]3)nc2c1	-	-102	-	?	?	?
CCOC(=O)c1ccc(NC(=O)C(Cc2ccccc2)N2Cc3ccccc3C2=O)cc1 (stereo unspecified)	-	-	.	.	.	-
CC(=O)c1ccc(Nc2nc(-c3sc(C)nc3C)cs2)cc1	25.1µM	-	.	.	.	.
CCC(=O)N1CCc2cc(S(=O)(=O)Nc3ccc4c(c3)OCCO4)ccc21	-	-87	-	7.9µM	2.8µM	-
O=C(COc1ccc(Br)cc1CNCCCN1CCOCC1)Nc1ccccc1	-	-	-	?	?	?
Cc1cc(O)cc(O)c1C(=O)OC1(C)C(=O)C=C2C=C(C=CC(=O)O)OC=C2C1=O (stereo unspecified)	.	.	.	-	.	?
CC1=NNC(=O)/C1=C\c1cn(-c2ccccc2)nc1-c1ccc(Cl)cc1	10µM	-102	-	?	?	?
